The source of these data is PubChem BioAssay (EPA / NIEHS).

Structures are written as SMILES. Calls of active or inactive are those of the source. Rule for the calls: active = hit-call score of the fitted dose curve at least 0.9, where 1 is the maximum; inactive = score below 0.9.

The nature of this assay: ATG_M_61_CIS: Attagene CIS-FACTORIAL HepG2 Assay for M61 Transcription Factor (Internal Marker) (AID 2282937). The note with it: HepG2 Attagene CIS-FACTORIAL M61 internal marker reporter; actives raise or lower the signal. On the procedure: ATG_CIS is a cell-based, multiplexed-readout assay that uses HepG2, a human liver cell line, with measurements taken at 24 hours after chemical dosing in a 24-well plate.ATG_M_61_CIS is one of 52 assay component(s) measured or calculated from the ATG_CIS assay. It is designed to make measurements of mRNA induction, a form of inducible reporter, as detected with fluorescence intensity signals by Reverse transcription polymerase chain reaction (RT-PCR) and Capillary electrophoresis technology.Data from the assay component ATG_M_61_CIS was analyzed into 1 assay endpoint. This assay endpoint, ATG_M_61_CIS, was analyzed with bidirectional fitting relative to DMSO as the negative control and baseline of activity. Using a type of inducible reporter, measures of mRNA for gain or loss-of-signal activity can be used to understand the background control at the transcription factor-level as they relate to the gene . Furthermore, this assay endpoint can be referred to as a secondary readout, because this assay has produced multiple assay endpoints where this one serves a background control function. To generalize the intended target to other relatable targets, this assay endpoint is annotated to the background measurement intended target family, where the subfamily is internal marker.
Human liver HepG2 cells are transiently transfected with multiple reporter transcription units (MRTUs) in 6-well plates using FuGene 6 reagent (Roche; 3 ml FuGene/1 mg DNA). The MRTU constructs are regulated by a cis-regulating element (promoter). […] A major difference between the CIS and TRANS system is that in CIS activities of endogenous TFs are measured, whereas the TRANS assay evaluates changes in activities of exogenous, chimeric NR-Gal4 proteins. […] At the end of 24 hour incubation, total RNA was isolated using TriZol reagent (Invitrogen). The isolated RNA is then reverse-transcribed using oligo(dT) primer and Mo-MLV reverse transcriptase (Invitrogen) with DNAse I (Ambion) treatment for 30 min. The one-tenth of the produced cDNA was amplified by PCR using Taq DNA polymerase (Invitrogen) and two reporter sequence-specific primers. The PCR products were fluorescently labeled by primer extension with 6-arboxyfluorescein (6-FAM) 5'-labeled reporter sequence-specific primer (2 min at 95 C, 20 s at 68 C and 10 min at 72 C) and these products were digested with 5U of HpaI (New England Biolabs) for 2h at 37 C. The fragments were purified using Qiaquick PCR columns (Qiagen), analyzed on an ABI 3130xL genetic analyzer (Applied Biosystems) with peak positions identified by using a set of X-rhodamine (ROX)-labeled MapMarker1000 molecular weight standards (BioVentures). The raw capillary electrophoresis data was processed using Attagraph software (Attagene).
Regarding `O=[N+]([O-])c1ccccc1`, the call was inactive. Same read-out and setting: then `c1cc2c3c(cccc3c1)CC2`, with “inactive”; and `CCCCN(CCCC)N=O`, with “inactive”. What is called AC50 is the concentration giving half of the maximal activity seen. `Cc1cc(C)c(C(=O)P(=O)(c2ccccc2)c2ccccc2)c(C)c1`: the concentration at half-maximal activity (AC50) is 60.7 µM (active). `c1ccc2c(c1)Nc1ccccc1S2`: the compound was classed as inactive. Take `O=S1(=O)OCC2C(CO1)C1(Cl)C(Cl)=C(Cl)C2(Cl)C1(Cl)Cl` (stereo not given): the compound was classed as inactive.

For the compound `C=CC(=O)OCC(F)(F)C(F)F`, the outcome was inactive.

Turning to `c1ccc2c(c1)sc1ccccc12`, the compound was classed as inactive. As for `CCCCN(CCCC)SN(C)C(=O)Oc1cccc2c1OC(C)(C)C2`, the compound was classed as inactive. For `CCCCc1ccc(O)cc1`, the outcome was inactive. Turning to `CC(C)CBr`, the result was inactive. On the same count and under the same terms, the value for `CC(O)C#N` (stereo not given) was “inactive”; that for `CCC1(c2ccccc2)C(=O)N=C(O)NC1=O` (stereo not given) was “inactive”. Still for that read-out and setting: the value for `CCOP(=S)(OCC)SCS(=O)(=O)CC` was “inactive”. Regarding `CSC(C)(C)C=NO`, the compound was called inactive. Consider `O=c1ssc(Cl)c1Cl`, for which the call was inactive. Same read-out and setting: the value for `CCN(CC)C1CCCCC1` was “inactive”; that for `N#Cc1ccc(O)cc1` was “inactive”. As to `CC1(C)CN=C(NN=C(/C=C/c2ccc(C(F)(F)F)cc2)/C=C/c2ccc(C(F)(F)F)cc2)NC1`, the call was inactive.

As for `O=P(OCC(Br)CBr)(OCC(Br)CBr)OCC(Br)CBr` (stereo not given), the compound was called inactive. Take `Nc1cc2c3c(c1)C(c1ccccc1)=N[C@@H](NC(=O)c1cccnc1)C(=O)N3CC2`: the result was inactive. Consider `C=C(C)C(=O)OCC1CO1` (stereo not given), for which the compound was called inactive. Same read-out and setting: the value for `CCOS(=O)(=O)OCC` was “inactive”; that for `COC(N)=O` was “inactive”; that for `CCOC(=O)c1ccccc1N` was “inactive”. As to `CC(C)(C)OOC(C)(C)C`, the compound was called inactive. Still for that read-out and setting: the value for `O=C(O)C(Cl)Cl` was “inactive”; that for `Oc1ccccc1Br` was “inactive”.

On to `OCC(F)(F)OC(F)(F)C(F)(F)OC(F)(F)CO`, for which the result was inactive. The same measure, in the same setting: then `N#Cc1cc([N+](=O)[O-])ccc1N`, with “inactive”.

Take `O=P(Oc1ccccc1)(Oc1ccccc1)Oc1ccccc1`: the outcome was inactive. On to `Oc1ccc(I)cc1`, for which the compound was classed as inactive.

In the case of `CNC(=O)Oc1ccc(N(C)C)c(C)c1`, the outcome was inactive. For `Cc1ccc(N)cc1N`, the call was inactive.

Consider `CC(O)C(F)(F)C(F)(F)F` (stereo not given), for which the compound was called inactive.

On to `Cc1c([N+](=O)[O-])cc2c(c1[N+](=O)[O-])C(C)(C)CC2(C)C`, for which the result was inactive. On the same count and under the same terms, then `NNC(N)=S`, with “inactive”; and `O=C(O)C(F)(F)OC(F)(F)C(F)(F)OC(F)(F)C(=O)O`, with “inactive”; and `N#C/C=C/c1ccccc1`, with “inactive”. With `CCOC(=O)c1ccccc1C(=O)OCC`, the call was inactive.
